Sampled rows, rich in hits. Any-hit rate of the full collection: about 11%.
Pf growth 96h: P. falciparum growth inhibition at 96 hours. P. falciparum luciferase reporter growth, 96 h. Potency, µM (titrated, usually from 28.7 µM), for the others: at the highest dose activity change, negative = inhibition, usual class: inhibitors. 320,000 compounds, 6.9% hits. AID 504834; also: % is scaled to controls: 0 for no effect and ±100 for the full control effect
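Delayed-death screen, second-generation endpoint: infected erythrocytes, 2% hematocrit, 0.05% parasitemia final; 96 hours at 37 C, 5% CO2; luciferase detection reagent; luminescence decrease equals reduced growth.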
AMA1-RON2 inh: inhibitors of Plasmodium falciparum AMA1-RON2 interaction. AlphaScreen AMA1-biotinylated RON2 peptide binding. Potency, µM (titrated, usually from 58.2 µM), inactives show top-dose activity change, negative = inhibition, actives largely listed as inhibitors. 360,000 compounds, 0.2% hits;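 also: 0% = vehicle wells and -100% = peptide control; nearly all actives have a fitted effect of over 45% in size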
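AMA1 (3D7) with his tag at 25 nM final met compounds first, then biotinylated RON2 peptide at 25 nM; detection used donor plus acceptor beads, 10 µg/mL apiece, read by AlphaScreen after 30 min at room temperature.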
Pf growth 48h: P. falciparum growth inhibition at 48 hours (one generation); AID 504832; Potency, µM (highest dose often 28.7 µM), for the others: at the highest dose activity change, negative = inhibition, usual class: inhibitors; 310,000 compounds, 5.9% hits; P. falciparum luciferase growth in erythrocytes, 48 h; also: % is scaled to controls: 0 for no effect and ±100 for the full control effect
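Luminescence readout; reporter = integrated firefly luciferase in P. falciparum. RBC culture at 2% hematocrit, 0.1% parasitemia final, 37 C/5% CO2; decreased signal taken as growth inhibition.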
Sm TGR block: inhibitors of Schistosoma mansoni thioredoxin glutathione reductase | purified TGR, DTNB reduction, TNB absorbance 405 nm | 360,000 compounds, 3% hits | Potency, µM (doses to about 114 µM), for inactives: at the highest dose activity change, negative = inhibition, actives largely listed as inhibitors | Q962Y6; also: % is scaled to controls: 0 for no effect and ±100 for the full control effect; nearly all actives have a fitted effect of over 60% in size
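First, TGR (20 nM dispensed) and NADPH were mixed with compound. Second, a 15 min room-temperature incubation followed. Third, further NADPH and then DTNB were added to start the reaction. Finally, TNB absorbance was monitored kinetically.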
NS1 inh: inhibitors of influenza NS1 protein function | Potency, µM (series often up to 46.1 µM), for the others: at the top dose activity, positive = more growth | 270,000 compounds, 0.4% hits | AID 2326; calls by dose curve; also: actives are rising curves; nearly all actives have a fitted effect of over 50% in size
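S. cerevisiae expressing influenza A NS1, grown in glucose, washed, then diluted 1:100 into pH 6.0 -URA galactose medium with 23 nl compound. Growth recovery read as OD600; NS1-free strain serves as control.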
An asterisk follows results filed as active; i = inactive; ? = inconclusive; nt = no result given; [ ] = another dose, or the depositor's remark. Unless noted, calls follow the shape of the dose curve; as a rule, active = well fitted curve in the direction sought with a large enough effect; inconclusive = small, poorly fitted or top-dose-only effect, or another doubt; inactive = no such curve, though single readings can be large; an effect the other way counts as inactive or inconclusive. Potency is read from the fitted curve at half-maximal effect.

SMILES	Pf growth 96h	AMA1-RON2 inh	Pf growth 48h	Sm TGR block	NS1 inh
CC(=O)NCCOc1cccc2ccccc12	?	11.3%	31.5%	-4.3%	1.1%
CN(C)CCCNc1cc(-c2ccccc2)nc2cc(-c3cccc(F)c3)nn12	-13.9%	0.0%	?	100µM*	-4.7%
Cc1ccc(C(=O)/C=C/c2ccco2)c(O)c1	7.1%	5.4%[2.32 µM]	96.7%	44.7µM*	6.3%
Cc1cc(NS(=O)(=O)c2ccc(NC(=O)/C=C/c3ccc(C)o3)cc2)nc(C)n1	7.38µM*	-0.6%	14.0%	3.16µM*	10.2%
NC(=O)CCCCC1CCSS1 (stereo not given)	10.7µM*	nt	?	nt	nt
CCN1CCc2c(sc(NC(=O)c3ccc(S(=O)(=O)N4CCOCC4)cc3)c2C(N)=O)C1	?	-0.9%	?	1.2%	-45.4%
CCN(c1ccc(NC(=O)COC(=O)/C=C/c2cccs2)cc1)C(C)C	-5.5%	17.8µM*	56.8%	-8.7%	nt
COC(=O)[C@]12CCCCC=C1N(CCC1=CCCCC1)C(=O)[C@H](CC(=O)N1CCCC1)C2	nt	16.0%	nt	nt	nt
Cc1sc2ncn(CC(=O)N(C)c3ccc(Br)cc3)c(=O)c2c1S(=O)(=O)N1CCC(C)CC1	nt	nt	nt	-5.0%	nt
N#Cc1c(NC(=O)CSc2ncn[nH]2)sc2c1CCCCC2	nt	29.5%	9.28µM*	-1.6%	-34.9%
CCOc1ccc(N(CC(=O)NCc2ccc(C)cc2)S(=O)(=O)c2c(C)noc2C)cc1	nt	nt	nt	8.7%	nt
COc1cc(/C=C/C(=O)NCCc2ccc(S(N)(=O)=O)cc2)ccc1OCC#N	11.7µM*	0.0%	?	-8.0%	2.5%
O=C1NS(=O)c2cc([N+](=O)[O-])cc([N+](=O)[O-])c21 (stereo not given)	0.0%	-5.3%	-12.3%	nt	0.7%
C=CCOc1c(/C=N\NC(N)=O)cccc1OC	30.2%	0.9%	?	-10.0%	0.4%
CSc1ccc(CNC(=O)C2(C)CCCN(C(C)C)C2)cc1 (stereo not given)	nt	3.8%	nt	nt	nt
CCCSc1nsc(NC(=O)CCC)n1	3.7µM*	-4.6%	i	-4.6%	nt
Cc1ccc(Cn2ccc(NC(=O)c3cc(-c4ccc(F)cc4)on3)n2)cc1	3.29µM*	3.3%	-21.1%	-0.3%	11.0%
CC(=O)c1ccc[n+](CC(=O)NC(C)c2ccccc2)c1 (stereo not given)	?	2.8%	20.8%	-21.1%	0.4%
CCOC(=O)c1cc2c(=O)n3ccccc3nc2n(Cc2ccco2)c1=NC(=O)c1cc(C)cc(C)c1	nt	nt	nt	-15.8%	nt
Cc1ccc(C(=O)N[C@@H](C)CN2C3=NC[C@H](C)N3C[C@H]2Cc2ccc(O)cc2)cc1Br	4.15µM*	nt	10.4µM*	50.1µM*	-8.0%
Cn1c(C(=O)N2CCC(C(=O)N3CCOCC3)CC2)cc2sccc21	11.7µM*	0.0%	24.3%	-7.8%	-5.5%
O=C(O)c1cccc(NC(=O)c2ccccc2)c1	nt	2.3%	nt	nt	16.4%
COc1ccc(C(=O)NCCc2ccccc2)cc1OC	0.0%	-5.7%	74.2%	-8.6%	1.1%
CCOc1ccc(-c2nnc(SCC(=O)NC(C)(C)C)nc2-c2ccc(OCC)c(OC)c2)cc1OC	?	-10.7%	2.33µM*	0.1%	2.6%
Cc1ccc(CN2C(=O)C(CC(C)C)Nc3ncnc(N4CCN(c5ccccc5)CC4)c32)cc1 (stereo not given)	nt	-17.7%	nt	nt	nt
SMILES	Pf growth 96h	AMA1-RON2 inh	Pf growth 48h	Sm TGR block	NS1 inh
CCCCc1ccc(S(=O)(=O)NC(=O)C2(C)CCN2C(=O)C/C=C/c2ccccc2)cc1 (stereo not given)	nt	-10.5%	nt	nt	nt
Cc1ccc(C(OCC(O)CN2CCCCC2CO)c2ccccc2)cc1 (stereo not given)	1.65µM*	-19.0%	?	10.1%	2.6%
COc1cccc(NC(=O)CSc2nnc(-c3ccco3)c(-c3ccco3)n2)c1	18.0%	-22.4%	10.0%	2.82µM*	14.0%
COc1cc2c(-c3ccc4[nH]ccc4c3)c(-c3ccc(C#N)cc3)oc(=O)c2cc1OC	4.65µM*	2.3%	?	-7.2%	nt
COC(CNC(=O)c1ccc2nc(-c3cccs3)c(-c3cccs3)nc2c1)OC	?	-13.2%	2.5%	3.9%	-7.0%
COc1ccc(C)cc1N(C(=O)c1cccc(F)c1)c1nc2ccccc2s1	?	-17.6%	?	3.0%	10.2%
Cc1c(-c2nc(N)nc(C3CC3)c2C)nc(N)nc1C1CC1	nt	nt	nt	nt	-5.9%
Cc1ccccc1-c1ccc(/C=C2/SC(N3CCOCC3)=NC2=O)o1	?	-18.2%	10.4µM*	?	1.8%
COc1ccc(NC(=S)NC(=O)/C=C/c2ccccc2)cc1	-30.3%	13.5%	0.6%	-22.0%	10.2%
O=C(NCc1cccc(OC(F)(F)F)c1)c1cccc2c1C(=O)c1ccc(-c3ccc(F)cc3OCc3ccccc3)cc1S2(=O)=O	nt	-4.3%	nt	nt	nt
COc1ccc(CCN2C(=O)CN=C2Nc2ccc(F)cc2)cc1OC	-1.2%	-6.2%	-1.3%	nt	5.3%
CC1(C)N=C(N)N=C(N)N1c1cccc(CN)c1	0.928µM*	8.9%	0.828µM*	5.3%	2.1%
COc1ccc(NC(=O)CSc2nc(-c3ccco3)cc(C(F)(F)F)n2)cc1OC	nt	nt	nt	-0.7%	nt
Cc1ccc(C2=NNC(c3cccc(F)c3)S2)cc1 (stereo not given)	11.7µM*	19.6%	i	0.4%	nt
Cc1cc(C)cc(NC(=O)Cn2c(=O)n(C(C)C)c(=O)c3oc4ccccc4c32)c1	nt	nt	nt	1.9%	nt
Cc1cc(C)c(S(=O)(=O)NCc2cccnc2)cc1C	11.7µM*	-3.5%	?	0.0%	6.2%
CC[C@]1(O)C[C@H]2CN(CCc3c([nH]c4ccccc34)[C@@](C(=O)OC)(c3cc4c(cc3OC)N(C=O)[C@H]3[C@@](O)(C(=O)OC)[C@H](OC(C)=O)[C@]5(CC)C=CCN6CC[C@]43[C@@H]65)C2)C1	9.53µM*	nt	0.0849µM*	nt	nt
O=C(NC(=S)NNC(=O)c1ccco1)c1ccc(Br)cc1	?	126.2%	28.9%	39.8µM*	-88.5%
CCC(=O)O[C@@]1(C(=O)SCF)[C@@H](C)C[C@H]2[C@@H]3C[C@@H](F)C4=CC(=O)C=C[C@@]4(C)[C@]3(F)[C@@H](O)C[C@]21C	4.05µM*	nt	5.73µM*	nt	nt
CCOc1cc(C(=O)N(CC)CC(=O)Nc2c(F)cccc2F)ccc1OCC(=O)N1CCOCC1	8.1%	-25.2%	-12.2%	?	nt
C[C@]12C=C[C@H](O)CC1=CCC1C2CC[C@@]2(C)C1CCC21OCCO1 (stereo not given in full)	nt	-0.1%	nt	nt	nt
Cn1ncc(Cl)c1C(=O)Nc1cccc(Cl)c1	49.8%	5.4%	32.6%	44.7µM*	-6.2%
COC(=O)[C@@H](NCc1cccc(CN([C@H](C(=O)OC)C(C)C)S(C)(=O)=O)c1)C(C)C	14.7µM*	14.3%	?	-23.1%	0.9%
CC(=O)N1c2ccccc2-c2nc3ccccc3n2C1C (stereo not given)	-11.6%	-16.3%	-1.6%	-0.9%	-3.5%
COc1ccc(N(C(=O)c2cccnc2)S(=O)(=O)c2cccc([N+](=O)[O-])c2)cc1	?	-5.1%	-19.7%	?	3.7%
SMILES	Pf growth 96h	AMA1-RON2 inh	Pf growth 48h	Sm TGR block	NS1 inh
N#Cc1ccccc1NC(=O)CN1CCOCC1	11.7µM*	5.8%	5.0%	0.6%	29.4%
O=C(NCc1ccccn1)c1ccccc1-c1ccccc1	-48.6%[1.15 µM]	38.5%	-4.9%	9.2%	5.4%
CC(C)(C)NC(=S)NNC(=O)c1cccc(Br)c1	-7.1%	79.8%	169.3%	16.4%	nt
Cc1ccc2[nH]c(=O)c(C(c3nnnn3C(C)(C)C)N(Cc3ccco3)CC3CCCO3)cc2c1 (stereo not given)	?	8.2%	6.57µM*	-17.5%	-3.2%
CC(=O)c1cccc(OCC(O)CNCCOc2ccc(C)cc2)c1 (stereo not given)	23.5%	5.7%	6.5%	-14.3%	15.2%
COc1ccc(S(=O)(=O)N2CCN(C(=O)c3c(C)nn(-c4ccccc4)c3Cl)CC2)cc1	4.65µM*	-8.5%	0.0%	-34.8%	-45.5%
